The values below come from PubChem BioAssay AID743261 (The Scripps Research Institute Molecular Screening Center, 2014).

SMILES strings stand for the structures. Screen size: about 3,300 compounds; about 35 (1%) were called active. Rule as the data show it: active = inhibition above about 11%; inactive = the rest. A selection follows.

The target of the test is 1-phosphatidylinositol 4,5-bisphosphate phosphodiesterase beta-3 (Homo sapiens) (UniProt Q01970). Description: PLC-beta3 inhibitor confirmation, biochemical, fluorescence, purified enzyme (AID 743261). The note with it: purified PLC-beta3, fluorogenic substrate fluorescence; at 12.3 µM; stronger effect = higher value.
Sequence of 1-phosphatidylinositol 4,5-bisphosphate phosphodiesterase beta-3 (Homo sapiens) (Q01970 whole entry, looked up): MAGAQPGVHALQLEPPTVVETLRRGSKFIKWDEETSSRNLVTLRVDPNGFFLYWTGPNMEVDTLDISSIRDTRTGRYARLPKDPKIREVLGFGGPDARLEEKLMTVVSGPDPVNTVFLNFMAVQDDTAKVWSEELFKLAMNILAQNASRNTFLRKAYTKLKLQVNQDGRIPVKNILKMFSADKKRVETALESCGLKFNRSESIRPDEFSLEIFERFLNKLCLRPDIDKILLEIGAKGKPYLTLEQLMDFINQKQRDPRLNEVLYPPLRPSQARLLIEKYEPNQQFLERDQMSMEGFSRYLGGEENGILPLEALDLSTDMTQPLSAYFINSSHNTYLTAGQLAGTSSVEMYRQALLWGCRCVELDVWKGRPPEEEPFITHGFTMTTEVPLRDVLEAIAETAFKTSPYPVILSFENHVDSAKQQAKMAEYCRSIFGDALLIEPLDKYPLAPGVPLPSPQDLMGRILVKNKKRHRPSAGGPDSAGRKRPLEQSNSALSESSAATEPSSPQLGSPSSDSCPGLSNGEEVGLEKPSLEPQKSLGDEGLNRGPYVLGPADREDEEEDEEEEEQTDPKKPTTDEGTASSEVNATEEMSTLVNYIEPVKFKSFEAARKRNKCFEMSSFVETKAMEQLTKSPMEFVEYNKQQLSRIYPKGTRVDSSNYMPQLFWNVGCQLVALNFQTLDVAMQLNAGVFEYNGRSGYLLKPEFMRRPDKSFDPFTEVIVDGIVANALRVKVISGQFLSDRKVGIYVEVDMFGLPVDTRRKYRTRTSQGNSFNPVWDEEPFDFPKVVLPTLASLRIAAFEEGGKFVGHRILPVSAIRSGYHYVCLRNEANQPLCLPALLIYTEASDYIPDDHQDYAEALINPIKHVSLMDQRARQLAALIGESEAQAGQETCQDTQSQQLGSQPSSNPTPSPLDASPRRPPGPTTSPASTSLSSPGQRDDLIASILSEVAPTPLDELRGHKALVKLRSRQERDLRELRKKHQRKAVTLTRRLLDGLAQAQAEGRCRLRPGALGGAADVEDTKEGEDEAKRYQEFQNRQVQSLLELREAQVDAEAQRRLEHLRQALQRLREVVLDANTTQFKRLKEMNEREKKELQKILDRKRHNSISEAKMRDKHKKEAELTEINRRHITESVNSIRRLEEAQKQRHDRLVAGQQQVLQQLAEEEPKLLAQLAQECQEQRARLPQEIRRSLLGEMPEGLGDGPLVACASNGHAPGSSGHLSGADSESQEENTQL
With `C[C@H](C(=O)N(C)c1ccccc1)[C@@H](O)c1ccc2ccccc2c1`, the inhibition was -3.71% (inactive).
Then `O=C(/C=C/c1c(F)cccc1Cl)Nc1nn[nH]n1`, with -1.92% (inactive); and `CCOC(=O)Nc1ccc(NC(=O)OCC)cc1`, with 4.88% (inactive); and `Cc1cc(NC(=O)CN2C(=O)NC(CC(C)C)C2=O)no1` (centres undefined), with 0.1% (inactive).
Then `COC(=O)NC1(C(F)(F)F)NC(=O)N(C2CCCCC2)C1=O` (centres undefined), with 2.36% (inactive); and `O=C(CSc1ncn[nH]1)N/N=C/c1ccc(F)cc1`, with 1.52% (inactive); and `O=C(COc1ccc(Cl)cc1)N1CCN(c2cccc(C(F)(F)F)c2)CC1`, with -5.48% (inactive).
Consider `CCOc1cccc(-c2nnc3sc(COc4ccc(OC)cc4)nn23)c1`, for which the inhibition is -3.2% (inactive).
In the case of `O=C(NCc1cccnc1)c1cc(C2CCCCN2C(=O)CCc2ccccc2)on1` (centres undefined), the inhibition was 1.6% (inactive).
Next, `CN(CC(=O)Nc1ccccc1Cl)C(=O)COc1cccc2c1OC(C)(C)C2`: 0.64% (inactive); `CN(C)/C=C(/C(=O)c1ccc(Cl)cc1)S(=O)(=O)c1ccccc1`: -1.45% (inactive); `COC(=O)C[C@@H]1CC[C@@H]2[C@H](COc3ccc(NC(=O)c4cccc(F)c4)cc3C(=O)N2C)O1`: 2.78% (inactive).
As to `COc1ccc([N+](=O)[O-])cc1N(CC(O)Cn1nnc2ccccc21)S(=O)(=O)c1ccc(C)cc1` (centres undefined), the inhibition was 3.85% (inactive).
Next, `COCc1cc(C(C)=O)ccc1OC`: 0.95% (inactive); `CC1(C)CC(=O)C=C(NC2CC(C)(C)NC(C)(C)C2)C1`: 0.58% (inactive).
Next, `O=C(CSc1ccccc1)Nc1cccc(S(=O)(=O)N2CCOCC2)c1`: 4.18% (inactive); `COC(=O)N(C)C[C@@H]1OCc2cnnn2CCCC(=O)N([C@@H](C)CO)C[C@@H]1C`: -4.12% (inactive); `CN(C)S(=O)(=O)c1cccc(NC(=O)COC(=O)C2(c3ccccc3F)CCCC2)c1`: 0.6% (inactive).
Then `O=c1ccc2c(-c3ccccc3S(=O)(=O)O)c3ccc(O)c(O)c3oc-2c1O`, with 21% (active); and `Nn1cnnc1N/N=C/c1cc([N+](=O)[O-])c(Cl)cc1Cl`, with -0.09% (inactive); and `Nc1nnc(SCC(=O)OCc2ccc(Cl)c(Cl)c2)s1`, with -2.66% (inactive).
For the molecule `Cc1ccc(C23CC4CC(CC(C(=O)NCC(=O)O)(C4)C2)C3)cc1`, the inhibition was 4.19% (inactive).
Next, `Nc1nc(NCC(=O)O)nc(N2CCCCCC2)c1[N+](=O)[O-]`: 5.2% (inactive); `CC(C)Cn1cnc2c1c(=O)n(CC(O)c1ccccc1)c(=O)n2CC(C)C` (centres undefined): -3.57% (inactive).

A word on the inhibition: it is the relative decrease from the control value, in per cent.
